High-throughput results (PubChem BioAssay)
GLP1R inv ag – acts as inverse agonist at human GLP-1 receptor; AID 624417; hit rate 1.6% among 410,000; HEK293 GLP-1R CRE-luciferase, luminescence, 24 h; GLP-1R form is constitutively active; Potency, µM (series often up to 38.3 µM), actives largely listed as inhibitors; note: nearly all actives have a fitted effect of over 55% in size
Target sequence (P43220 whole entry, looked up): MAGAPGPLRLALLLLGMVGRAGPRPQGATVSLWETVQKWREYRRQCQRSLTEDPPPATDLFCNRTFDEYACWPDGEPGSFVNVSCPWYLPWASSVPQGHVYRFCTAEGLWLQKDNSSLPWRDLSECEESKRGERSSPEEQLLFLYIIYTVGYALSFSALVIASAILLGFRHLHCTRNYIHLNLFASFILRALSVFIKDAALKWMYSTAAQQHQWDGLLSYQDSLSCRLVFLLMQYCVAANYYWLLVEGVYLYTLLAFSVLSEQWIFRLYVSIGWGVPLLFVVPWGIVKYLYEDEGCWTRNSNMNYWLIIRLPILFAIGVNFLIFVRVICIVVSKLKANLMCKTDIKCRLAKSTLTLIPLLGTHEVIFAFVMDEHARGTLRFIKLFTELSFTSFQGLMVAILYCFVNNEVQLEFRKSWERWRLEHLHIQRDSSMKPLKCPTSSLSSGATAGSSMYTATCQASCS
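Readout was luciferase luminescence, measured 12 min after detection reagent at room temperature. Beforehand, GLP-1R reporter HEK293 cells had sat 12 h, then received compounds for 24 hr at 37 deg C.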
TRHR PAM – allosterically enhances the human TRH receptor. enhancement, % at 2 µM. AID 493056. hit rate 0.66% among 360,000. TRHR cells, fluo-8 calcium fluorescence, EC20 TRH enhancement; in the data active = enhancement above about 30%
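TRHR-expressing cells loaded with fluo-8 calcium dye were read kinetically (ex 480/em 530) during compound addition, then stimulated with an EC20 of TRH (10 nM final). Enhancement of the Gq-mediated intracellular calcium response was scored.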
GLP1R cytotox – cytotoxicity in counter-screen for GLP-1R inverse agonists; HEK293 cAMP-luciferase reporter cells, luminescence, 24 h; Potency, µM (series often up to 38.3 µM), actives largely listed as inhibitors; hit rate 0.13% among 410,000;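 note: loss of luciferase light is scored as toxicity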
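Cells in DMEM/10% Nu serum/1% pen-strep, 1536-well format. Pre-incubated 12 h, dosed with 23 nL compound, incubated a further 24 h. Luciferase detection, 12 min at room temp, luminescence.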
TRHR agonist – TRH receptor (human) agonism; P34981; TRHR cells, calcium flux fluo-8, FDSS agonist mode; activation, % at 2 µM; hit rate 0.18% among 360,000; in the data active = activation above about 30%
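TRHR-expressing cells loaded with fluo-8 calcium dye; 23 nL library compound pin-transferred, kinetic FDSS fluorescence (Ex 480/Em 530) recorded about 180 s for agonist-induced calcium release, before a 10 nM TRH EC20 addition for potentiator mode.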
PTHR1 agonist – agonists of human PTHR1 parathyroid hormone receptor; Q03431; HEK293 GP2 PTHR1 cells, GloSensor cAMP luminescence, 1 h; Potency, µM (doses to about 115 µM), most hits filed as activators; hit rate 0.075% among 410,000; AID 743266; note: nearly all actives have a fitted effect of over 55% in size
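HEK-293-derived GP2 cells expressing PTHR1 and a GloSensor cAMP reporter, 3,000/well, plated overnight, given luciferin plus IBMX (each 0.5 mM as added) for 1 h at 37 °C, then compound for 1 h at 37 °C. Luminescence was read after 15 min at room temperature.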
GLP1R ag – GLP-1 receptor (human) agonism | P43220 | HEK293 GLP-1R CRE-luciferase, luminescence, 4-6 h; cells express a hypersensitive GLP-1R form | Potency, µM (titrated, usually from 45.6 µM), actives largely listed as activators | hit rate 0.007% among 380,000
Large screens that a line does not name were inactive; ! = not active in a repeat. Shown are actives, neighbours in structure and some others; about 2.4% of the full set was active somewhere. Unless noted, calls come from the whole dose curve; as a rule, active = well fitted curve in the direction sought with a large enough effect; inconclusive = small, poorly fitted or top-dose-only effect, or another doubt; inactive = no such curve, though single readings can be large; an effect the other way counts as inactive or inconclusive.

Cc1nccn1CC(O)COc1ccccc1 (stereo not given)	none
CC1(C)Oc2ccccc2OC1(O)c1ccc2ccccc2n1 (stereo not given)	GLP1R inv ag inconclusive
Cc1ccc(Cl)cc1NC1=C/C(=N\S(=O)(=O)c2cccs2)c2ccccc2C1=O	GLP1R inv ag 1µM!, GLP1R cytotox inconclusive
C[C@@H]1CN([C@@H](C)CO)C(=O)c2cc(NC(=O)c3ccccc3)ccc2O[C@@H](C)CCCCO[C@@H]1CN(C)Cc1ccc(C(F)(F)F)cc1	GLP1R inv ag 11µM (no result: TRHR PAM, TRHR agonist)
O=S1(=O)CCC(N=Cc2cc(Br)ccc2O)C1 (stereo not given)	none
CC(=O)Nc1ccc(S(=O)(=O)N2CCN3CCCC3C2)cc1 (stereo not given)	none
CCCSc1nc(N2CCOCC2)c2c(c1C#N)CC(C)(C)SC2	GLP1R inv ag 10µM
Cc1cc(NC(=O)CSc2nnc(COc3ccccc3)n2Cc2ccco2)no1	none
CN(C)CCCN(C(=O)COc1ccccc1)c1nc2c(F)cccc2s1	TRHR PAM 31.9
CCn1nc([N+](=O)[O-])c(C(C#N)c2nc3cc(C(F)(F)F)ccc3s2)c(Cl)c1=O (stereo not given)	GLP1R cytotox 5.01µM
CC(C)c1cc(-c2cc(C(=O)NCc3ccccc3)on2)nc(NCC2CC2)n1	GLP1R inv ag 13µM
COc1cccc(-c2nc(CS(=O)(=O)CC(=O)N3CCc4ccccc4C3)c(C)o2)c1	none
Cc1ccccc1OCCSc1nc2ccc(NC(=O)c3cccs3)cc2s1	GLP1R inv ag 12.6µM (no result: GLP1R ag)
CCOc1ccccc1N(CC(=O)NCCSc1ccccn1)S(=O)(=O)c1ccc(C)cc1	none
Cc1ccc(CN(Cc2ccco2)C(=O)c2oc3cc(Br)ccc3c2C)cc1	GLP1R inv ag inconclusive (no result: GLP1R ag)
CC1=NN(C(=O)CSCc2ccccc2)C(O)(c2ccc(F)cc2)C1 (stereo not given)	GLP1R inv ag 7.94µM
O=C(OCc1nnc(-c2ccccc2)o1)c1cn(-c2ccccc2)nc1-c1ccccc1	GLP1R inv ag 12.6µM
COc1ccc(S(=O)(=O)N2CCOCC2)cc1C(=O)Nc1ccc(N2CCCCCC2)cc1	GLP1R inv ag 10µM (no result: TRHR PAM, TRHR agonist)
CCOC(=O)c1ccc(NC(=O)Nc2ccc(F)cc2)cc1	GLP1R inv ag 4.5µM, GLP1R cytotox inconclusive
COCCCNc1ccn2nc(-c3cccc(Cl)c3)cc2n1	GLP1R inv ag inconclusive (no result: TRHR PAM, TRHR agonist)
COc1ccc(-c2cc3nc(-c4ccccc4)cc(N4CCC(O)CC4)n3n2)cc1	GLP1R inv ag 7.94µM, GLP1R cytotox inconclusive
COc1ccc(Br)cc1CNC(=O)Cn1nc(C)n2c(cc3cc(F)ccc32)c1=O	none (no result: GLP1R ag)
Cc1ccc(NC(=O)C2C(c3ccccc3)C2(Cl)Cl)c(C)c1 (stereo not given)	GLP1R inv ag 11.2µM
CC1CCN(C(=O)c2ccc3c(c2NCCO)C(=O)c2ccccc2C3=O)CC1	GLP1R cytotox inconclusive
COc1cc(C(=O)N2CCN(c3cccc(Cl)c3)CC2)ccc1OCC(=O)N1CCOCC1	none (no result: TRHR PAM, TRHR agonist)
CC(C)(C)C(=O)CSc1nc2ccsc2c(=O)n1Cc1ccccc1F	GLP1R inv ag 12.6µM (no result: GLP1R ag)
N=c1c2c(n(Cc3cccc(Cl)c3)c3c1CCC3)CCCC2	GLP1R cytotox 5.01µM
O=C(COc1ccc2oc3c(c2c1)CCCC3)Nc1ccc(Cl)cc1	none
CC1CN(CCS(=O)(=O)c2cc(Cl)ccc2Cl)CC(C)O1 (stereo not given)	GLP1R inv ag inconclusive, GLP1R cytotox inconclusive
CC(=O)c1ccc(Nc2nc(-c3sc(C)nc3C)cs2)cc1	GLP1R cytotox inconclusive (no result: TRHR PAM, TRHR agonist)
CCOC(=O)C1=C(C)N=c2s/c(=C\c3cccc(OCC(=O)O)c3)c(=O)n2C1c1ccccc1OC (stereo not given)	none
CC(C)(C)c1ccc(C(=O)NCC(c2cccs2)S(=O)(=O)c2cccs2)cc1 (stereo not given)	GLP1R inv ag inconclusive, TRHR PAM 44.7 (no result: GLP1R ag)
CCc1ccc(N2CC34C=CC(O3)C(C(=O)OC)C4C2=O)cc1 (stereo not given)	none
O=C(O)COc1ccccc1-c1ccccc1	none
CCOC(=O)c1c(NC(=O)CNCCO)sc(C)c1C	GLP1R ag inconclusive
COCCCN1C(=O)C(=O)/C(=C(/O)c2ccc(OC(C)C)cc2)C1c1ccncc1 (stereo not given)	none
CC(C)C[C@H]1CNC(=S)N1CC1CCN(CCC23CC4CC(CC(C4)C2)C3)CC1	GLP1R inv ag 10µM (no result: TRHR PAM, TRHR agonist)
COC(=O)c1n[nH]c2ccccc12	none
CN(C)CCN(C(=O)c1cccc2ccccc12)c1nc2cc3c(cc2s1)OCO3	GLP1R inv ag 10µM
CCC(C)C(=O)N1c2ccccc2C(=C2SC(C(=O)OC)=C(C(=O)OC)S2)C(=S)C1(C)C (stereo not given)	GLP1R inv ag 10µM
O=C(C1CCN(S(=O)(=O)c2cccs2)CC1)N1CCCC(C(F)(F)F)C1 (stereo not given)	none
COc1ccc(OCc2cccc(C(=O)O)c2)cc1	none
CCc1ccccc1Nc1nc(-c2cccnc2)cs1	GLP1R inv ag 11.2µM
CC(Sc1nnc(CN2CCCC2)n1Cc1ccccc1)C(=O)Nc1ccc(F)cc1Cl (stereo not given)	GLP1R inv ag 5.62µM (no result: TRHR PAM, TRHR agonist)
CC(C)Cn1c(O)c2ccc(C(=O)N=NC(=O)c3cccnc3)cc2c1O	none
CCc1c(C(=O)N/N=C/c2sccc2C)nnn1-c1nonc1N	none
O=C(NC(=S)NCc1cccnc1)c1ccccc1	none
CCC(C(=O)Nc1c(C)cc(C)cc1C)n1c(=O)c(-c2ccccc2NC(C)=O)nc2ccccc21 (stereo not given)	none (no result: GLP1R ag)
COc1cc(NC(=O)COc2c(C)cc(C)cc2[N+](=O)[O-])c(OC)cc1Cl	none
CCCSc1cc(N2CCCC2)nc(-c2ccccc2)n1	none
CCCCC(c1nnnn1CC1CCCO1)N1CCN(c2nc3ccccc3s2)CC1 (stereo not given)	GLP1R inv ag 10µM
C=CCOC(=O)C(C#N)c1nc2ccccc2nc1N1CCC(C(=O)OCC)CC1 (stereo not given)	GLP1R inv ag 6.31µM
